We go through 40 molecules from PubChem BioAssay.

Structures are written as SMILES. A number with no mark means an inactive call. Active and inactive are the calls of the source.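 Rule for the calls, unless noted: active = growth inhibition above 50% at the single 2 µM test dose, taken to imply half-maximal potency below 2 µM; inactive = the rest.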

A short description of the first test: antimalarial activity against Dd2 strain (AID 2302).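 Note: 0% = DMSO untreated growth and 100% = chloroquine plus artemisinin killed control.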 The settings on record: P. falciparum Dd2 in RBCs, LDH growth readout, 72 h; at 2 µM; active compounds read high.
Take `CC(C)Nc1nc(NCCc2cnc[nH]2)nc(Nc2ccc(Oc3ccccc3)cc2)n1`: the growth inhibition is 9%.
In the case of `CN(C)CCCNCc1ccc(-c2ccc(F)c(Cl)c2)o1`, the growth inhibition is 69% (active).
Turning to `COc1ccccc1Cc1nc2ccccc2nc1SCC(=O)Nc1cccc(C(F)(F)F)c1`, the growth inhibition is 91% (active).
In the case of `CN1CCC(N2CCN(Cc3ccc(-c4ccc(-c5nc6ccccc6[nH]5)s4)cc3)CC2)CC1`, the growth inhibition is 100% (active).
As for `Cn1cnc2c(Nc3ccncc3)nc(-c3ccc(OC(F)(F)F)cc3)nc21`, the growth inhibition is 65% (active).
For the molecule `CCc1cn2c3c(cc(C(=O)N[C@@H](Cc4ccccc4)[C@H](O)CNCC(C)C)cc13)N(C)S(=O)(=O)CC2`, the growth inhibition was 99% (active).
Consider `O=C(/C=C/c1cccc(Cl)c1)Nc1ccc2nc(CN3CCCC3)ccc2c1`, for which the growth inhibition was 42%.
For `O=C(C=Cc1ccc(Cl)c(Cl)c1)NCCCCCN1CCCC(CCCNC(=O)c2sc3ccccc3c2Cl)C1` (stereo not given), the growth inhibition was 32%.
With `CC(=O)NCCNc1nccc(N2CCc3ncnc(Nc4ccc(OCc5cccc(F)c5)c(Cl)c4)c3C2)n1`, the growth inhibition was 100% (active).
On to `Cc1c(-c2cccc(CNCCc3ccc(Cl)cc3)c2)cnc(N)c1C`, for which the growth inhibition was 30%.
In the case of `CCCCn1c(Sc2ccc(C#N)c([N+](=O)[O-])c2)nnc1-c1cc(OC)cc(OC)c1`, the growth inhibition was 70% (active).
Take `Cc1cc(N2CCN(CC3CCCCC3)CC2)nc(Nc2ccc(Br)cc2)n1`: the growth inhibition is 16%.
`O=c1[nH]c(NCCCNCc2cc3c(Cl)cc(Cl)cc3[nH]2)nc2ccsc12`: the growth inhibition was 11%.
Same read-out and setting: as for `Cc1cccc2[nH]c(-c3ccc(-c4cccc(NC(=O)c5ccncc5)c4)cc3)nc12`, the figure is 8%; as for `Clc1ccc2c(N3CCCNCC3)ccnc2c1`, 99% (active).
In the case of `Cc1ccc2c(NN=Cc3cccc(Cl)c3)cc(C)nc2c1`, the growth inhibition is 52% (active).
In the case of `COc1ccc2nccc([C@@H](O)CN3CCC(NCc4ccc5c(c4)N(C)C(=O)CO5)CC3)c2c1`, the growth inhibition was 95% (active).
With `COc1ccc(CC(=O)Nc2ccc(Nc3nc(C)cc(N4CCCC4)n3)cc2)cc1`, the growth inhibition was 65% (active).
In the case of `CCCc1ccc(S(=O)(=O)Nc2ccc3c(c2)CCC3)cc1`, the growth inhibition is -1%.
As for `NC(=O)c1ccsc1NC(=O)CNC(c1ccc(F)cc1)c1cccs1` (stereo not given), the growth inhibition was 71% (active).
On to `COc1ccc(S(=O)(=O)Nc2cc(Br)cc3c2OCCC3)cc1N1CCN(C(=O)C(Cl)(Cl)Cl)CC1`, for which the growth inhibition was 51% (active).
Turning to `CN1CCN(c2ccc(Nc3c(C(N)=O)cnc4cc(-c5ccoc5)ccc34)cc2C(F)(F)F)CC1`, the growth inhibition was 97% (active).
As for `Cc1cc(N[C@@H](CC(C)C)C(=O)NCCOc2ccccc2)nc(Nc2ccccc2)n1`, the growth inhibition was 9%.
For the molecule `COc1cc(C(=O)NC2CCN(Cc3ccccc3)CC2)ccc1-c1nc2cc(Cl)c(Cl)cc2[nH]1`, the growth inhibition is 100% (active).
Still for that read-out and setting: then `CN(CCN)Cc1cccc(-c2ccc(-c3nc4ccc(C(F)(F)F)cc4[nH]3)s2)c1`, with 92% (active); and `CCc1c[nH]c2c(N3CCCC3=O)cc(C(=O)N[C@@H](Cc3ccccc3)[C@H](O)CNC(C)(C)c3cccc(C(F)(F)F)c3)cc12`, with 99% (active); and `CC(=O)Nc1cccc(C(=O)Nc2nc3ccc(-c4cc(=O)[nH]c(Nc5ccccc5Cl)n4)cc3[nH]2)c1`, with 62% (active).
The same measure, in the same setting: as for `Cc1nn(-c2ccccc2)c2sc(C(=O)N(CCCN(C)C)c3nc(-c4ccccc4)cs3)cc12`, the figure is 36%; as for `COc1ccc(CNC(=O)C2Cc3ccccc3CN2Cc2ccc3ccccc3c2)cc1` (stereo not given), 84% (active); as for `c1cc(-c2ccc(CN3CCCCC3)cc2)cc(-c2nc3ccccc3[nH]2)c1`, 79% (active).
For the molecule `Cn1c2c(c3ccccc31)CN(CCC1(c3ccc(Cl)c(Cl)c3)CN(C(=O)Cc3ccccc3)CCO1)CC2` (stereo not given), the growth inhibition is 91% (active).
On to `CN(C)CCCNCc1ccc(-c2ccc(C(F)(F)F)cc2)cc1`, for which the growth inhibition is 35%.
On to `CCCc1cc(OC)c(CC2c3cc(O)c(Cl)cc3CCN2C)cc1OC` (stereo not given), for which the growth inhibition was 99% (active).
For `c1ccc(Nc2nc(-c3ccccn3)cs2)nc1`, the growth inhibition is 93% (active).
Regarding `N#Cc1ccc(NC(=O)c2ccc(Cc3ccc4c(c3)CCN(C3CCC3)CC4)cn2)cc1`, the growth inhibition was 2%.
Consider `Cc1cccc2[nH]c(-c3ccc(-c4cccc(CN5CCC(N)C5)c4)s3)nc12` (stereo not given), for which the growth inhibition was 78% (active).
For `COc1ccc2ncc(F)c(CCN3C[C@H](CNCc4ccc5ccccc5c4)[C@H](O)C3)c2n1`, the growth inhibition is 78% (active).
As for `Cn1nc(C(F)(F)F)c(-c2ccc(Br)cc2)c1NC(=O)Nc1ccc(F)cc1F`, the growth inhibition is 99% (active).
For `CCOC(=O)N1CCN(CCCNc2c3ccccc3nc3ccccc23)CC1`, the growth inhibition was 20%.
The same measure, in the same setting: then `N#Cc1ccc2c(c1)CCN(CCC1CCC(NC(=O)Nc3ccnc4ccccc34)CC1)C2` (stereo not given), with 77% (active).

A short description of the next test: HepG2 cytotoxicity, primary screen, cytotoxicity control for P. falciparum antimalarial project, cell-based, ATP luminescence (AID 2303;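 active = inhibition above 50%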;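 note: 0% = DMSO wells and 100% = digitonin-killed cells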). The settings on record: HepG2 viability, 24-48 h, at 10 µM, active compounds read high.
In the case of `CC(C)Nc1nc(NCCc2cnc[nH]2)nc(Nc2ccc(Oc3ccccc3)cc2)n1`, the inhibition (usually the drop in the measured response relative to a control, in per cent) is -3%.
`CN(C)CCCNCc1ccc(-c2ccc(F)c(Cl)c2)o1`: the inhibition was 29%.
Regarding `COc1ccccc1Cc1nc2ccccc2nc1SCC(=O)Nc1cccc(C(F)(F)F)c1`, the inhibition is 8%.
For `CN1CCC(N2CCN(Cc3ccc(-c4ccc(-c5nc6ccccc6[nH]5)s4)cc3)CC2)CC1`, the inhibition is 62% (active).
Consider `Cn1cnc2c(Nc3ccncc3)nc(-c3ccc(OC(F)(F)F)cc3)nc21`, for which the inhibition is 28%.
Regarding `CCc1cn2c3c(cc(C(=O)N[C@@H](Cc4ccccc4)[C@H](O)CNCC(C)C)cc13)N(C)S(=O)(=O)CC2`, the inhibition is -1%.
As to `O=C(/C=C/c1cccc(Cl)c1)Nc1ccc2nc(CN3CCCC3)ccc2c1`, the inhibition was 47%.
Still for that read-out and setting: then `O=C(C=Cc1ccc(Cl)c(Cl)c1)NCCCCCN1CCCC(CCCNC(=O)c2sc3ccccc3c2Cl)C1` (stereo not given), with 82% (active); and `CC(=O)NCCNc1nccc(N2CCc3ncnc(Nc4ccc(OCc5cccc(F)c5)c(Cl)c4)c3C2)n1`, with 10%.
Consider `Cc1c(-c2cccc(CNCCc3ccc(Cl)cc3)c2)cnc(N)c1C`, for which the inhibition is 9%.
For the molecule `CCCCn1c(Sc2ccc(C#N)c([N+](=O)[O-])c2)nnc1-c1cc(OC)cc(OC)c1`, the inhibition was 7%.
As for `Cc1cc(N2CCN(CC3CCCCC3)CC2)nc(Nc2ccc(Br)cc2)n1`, the inhibition was -1%.
In the case of `O=c1[nH]c(NCCCNCc2cc3c(Cl)cc(Cl)cc3[nH]2)nc2ccsc12`, the inhibition was 62% (active).
For the molecule `Cc1cccc2[nH]c(-c3ccc(-c4cccc(NC(=O)c5ccncc5)c4)cc3)nc12`, the inhibition was 46%.
With `Clc1ccc2c(N3CCCNCC3)ccnc2c1`, the inhibition is 11%.
As for `Cc1ccc2c(NN=Cc3cccc(Cl)c3)cc(C)nc2c1`, the inhibition is 50% (active).
Consider `COc1ccc2nccc([C@@H](O)CN3CCC(NCc4ccc5c(c4)N(C)C(=O)CO5)CC3)c2c1`, for which the inhibition is -3%.
For `COc1ccc(CC(=O)Nc2ccc(Nc3nc(C)cc(N4CCCC4)n3)cc2)cc1`, the inhibition was 56% (active).
As to `CCCc1ccc(S(=O)(=O)Nc2ccc3c(c2)CCC3)cc1`, the inhibition was 8%.
For the molecule `NC(=O)c1ccsc1NC(=O)CNC(c1ccc(F)cc1)c1cccs1` (stereo not given), the inhibition was 31%.
In the case of `COc1ccc(S(=O)(=O)Nc2cc(Br)cc3c2OCCC3)cc1N1CCN(C(=O)C(Cl)(Cl)Cl)CC1`, the inhibition was 4%.
On the same count and under the same terms, then `CN1CCN(c2ccc(Nc3c(C(N)=O)cnc4cc(-c5ccoc5)ccc34)cc2C(F)(F)F)CC1`, with 13%; and `Cc1cc(N[C@@H](CC(C)C)C(=O)NCCOc2ccccc2)nc(Nc2ccccc2)n1`, with 9%.
`COc1cc(C(=O)NC2CCN(Cc3ccccc3)CC2)ccc1-c1nc2cc(Cl)c(Cl)cc2[nH]1`: the inhibition was 14%.
Turning to `CN(CCN)Cc1cccc(-c2ccc(-c3nc4ccc(C(F)(F)F)cc4[nH]3)s2)c1`, the inhibition was 27%.
On to `CCc1c[nH]c2c(N3CCCC3=O)cc(C(=O)N[C@@H](Cc3ccccc3)[C@H](O)CNC(C)(C)c3cccc(C(F)(F)F)c3)cc12`, for which the inhibition was 10%.
For `CC(=O)Nc1cccc(C(=O)Nc2nc3ccc(-c4cc(=O)[nH]c(Nc5ccccc5Cl)n4)cc3[nH]2)c1`, the inhibition was -2%.
Still for that read-out and setting: as for `Cc1nn(-c2ccccc2)c2sc(C(=O)N(CCCN(C)C)c3nc(-c4ccccc4)cs3)cc12`, the figure is 99% (active); as for `COc1ccc(CNC(=O)C2Cc3ccccc3CN2Cc2ccc3ccccc3c2)cc1` (stereo not given), 15%; as for `c1cc(-c2ccc(CN3CCCCC3)cc2)cc(-c2nc3ccccc3[nH]2)c1`, 39%.
Regarding `Cn1c2c(c3ccccc31)CN(CCC1(c3ccc(Cl)c(Cl)c3)CN(C(=O)Cc3ccccc3)CCO1)CC2` (stereo not given), the inhibition is 22%.
`CN(C)CCCNCc1ccc(-c2ccc(C(F)(F)F)cc2)cc1`: the inhibition was 30%.
The same measure, in the same setting: as for `CCCc1cc(OC)c(CC2c3cc(O)c(Cl)cc3CCN2C)cc1OC` (stereo not given), the figure is 19%; as for `c1ccc(Nc2nc(-c3ccccn3)cs2)nc1`, 45%.
The same measure, in the same setting: then `N#Cc1ccc(NC(=O)c2ccc(Cc3ccc4c(c3)CCN(C3CCC3)CC4)cn2)cc1`, with 66% (active); and `Cc1cccc2[nH]c(-c3ccc(-c4cccc(CN5CCC(N)C5)c4)s3)nc12` (stereo not given), with 16%.
For the molecule `COc1ccc2ncc(F)c(CCN3C[C@H](CNCc4ccc5ccccc5c4)[C@H](O)C3)c2n1`, the inhibition is 57% (active).
As for `Cn1nc(C(F)(F)F)c(-c2ccc(Br)cc2)c1NC(=O)Nc1ccc(F)cc1F`, the inhibition was 16%.
Turning to `CCOC(=O)N1CCN(CCCNc2c3ccccc3nc3ccccc23)CC1`, the inhibition was 5%.
Take `N#Cc1ccc2c(c1)CCN(CCC1CCC(NC(=O)Nc3ccnc4ccccc34)CC1)C2` (stereo not given): the inhibition was 38%.
